Assay outcomes deposited in PubChem by National Center for Advancing Translational Sciences (NCATS).
Compounds with a hit are over-represented: about 2.4% of the library has one in this group of screens.
D2 ag-1: HTS Assay for Allosteric Agonists of the Human D2 Dopamine Receptor: Primary Screen for Agonists. 340,000 tested, 0.53% active. D(2) dopamine receptor (Homo sapiens), P14416. HEK293 T-REx D2 cells, calcium flux agonist mode. activation, % at 2 µM. AID 485358, 2010;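 active = activation over 3 SD above normal in the single-dose calcium agonist read, cut at about 30% in these data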; also: 0% is about no effect
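Tetracycline-induced HEK293 Trex cells with D2 receptor force-coupled to calcium signaling, plated overnight at 30 C and loaded with no-wash calcium dye. Calcium flux read kinetically for 180 s after compound addition; responses flag agonists.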
D2 PAM-1: Beta-Arrestin HTS for Positive Allosteric Modulators of the Human D2 Dopamine Receptor: Potentiators; D(2) dopamine receptor (Homo sapiens), P14416; potentiation, % (no concentration beside the values); DiscoveRx D2 beta-arrestin cells, luminescence, 90 min; 100% = 57 uM dopamine signal; 360,000 tested, 0.23% active; in the data active = potentiation above about 50%; inconclusive = mostly about 30% to 49%
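D2 cells co-treated with compound plus 50 nM dopamine (EC20) for 90 min at 37 deg C to detect potentiation. Beta-arrestin recruitment was read as enzyme-fragment luminescence after 1 h at ambient temperature. Full response was set by 57 uM dopamine.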
D2 antag: HTS Assay for Allosteric Antagonists of the Human D2 Dopamine Receptor: Primary Screen for Antagonists; D(2) dopamine receptor (Homo sapiens), P14416; HEK293 TREx D2 cells, calcium flux, dopamine EC80; inhibition, % at 10 µM; 340,000 tested, 2% active; in the data active = inhibition above about 30%; inactive = below that, where a call was filed; also: 0% is about no effect
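Dopamine at EC80 is the agonist stimulus; test compounds precede it by 180 s. Calcium flux read kinetically in a force-coupled, inducible HEK293 T-REx D2 cell line.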
D2 PAM-2: HTS Assay for Positive Allosteric Modulators of the Human D2 Dopamine Receptor: Primary Screen for Potentiators. potentiation, % at 10 µM. HEK293 T-REx D2, calcium flux, EC20 dopamine potentiation. AID 485347, 2010. D(2) dopamine receptor (Homo sapiens), P14416. 340,000 tested, 0.34% active;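 active = potentiation over 3 SD above the plate norm, cut at about 30% in these data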; also: 0% is about no effect
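Potentiation of an EC20 dopamine calcium response measured kinetically over 180 s, after a preceding 180 s compound-only read flagging agonists. Cells: inducible Hek293 Trex D2 line, 4000/well, cultured overnight at 30 C before dye loading.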
D2 ag-2: Beta-Arrestin HTS for Positive Allosteric Modulators of the Human D2 Dopamine Receptor: Agonists; D(2) dopamine receptor (Homo sapiens), P14416; DiscoveRx PathHunter D2 beta-arrestin, luminescence, 90 min; 100% = 57 uM dopamine signal; activation, % (concentration not given with the values); 360,000 tested, 0.084% active; AID 624465, 2012; in the data active = activation above about 40%; inconclusive = between about 15% and that limit
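DiscoveRx PathHunter D2 beta-arrestin cells (2,100/well) attached overnight, then compound-stimulated 90 min at 37 C in HBSS/10 mM HEPES/0.1% Tween-20 buffer; beta-galactosidase complementation read by luminescence after 1 h at ambient temperature. Dopamine 57 uM final (EC100) as control.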
D3 ag: qHTS of D3 Dopamine Receptor Agonist: D3 Dopamine Receptor B-arrestin Agonist Confirmatory Assay | 2,300 tested, 4% active | shares compounds with D2 ag-1 | Potency, µM (series often up to 76.9 µM), inactives show top-dose activation, most hits filed as activators | DiscoveRx D3 beta-arrestin cells, luminescence, 90 min;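 also: potency is read from the fitted curve at half-maximal effect; 100% = dopamine control response; nearly all actives have a fitted effect of over 70% in size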
Target sequence (P35462 whole entry, looked up): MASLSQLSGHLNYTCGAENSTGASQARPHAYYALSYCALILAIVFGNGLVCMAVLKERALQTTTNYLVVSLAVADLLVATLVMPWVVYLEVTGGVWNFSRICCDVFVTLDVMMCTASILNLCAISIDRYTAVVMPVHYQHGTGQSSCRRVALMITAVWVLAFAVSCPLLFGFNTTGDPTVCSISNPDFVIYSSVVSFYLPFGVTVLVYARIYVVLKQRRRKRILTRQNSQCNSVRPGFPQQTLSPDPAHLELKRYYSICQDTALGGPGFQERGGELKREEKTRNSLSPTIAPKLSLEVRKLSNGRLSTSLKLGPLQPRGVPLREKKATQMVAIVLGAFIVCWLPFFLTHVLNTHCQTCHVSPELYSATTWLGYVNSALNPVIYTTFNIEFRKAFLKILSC
D2 ag-3: qHTS of D3 Dopamine Receptor Agonist: D2 Dopamine Receptor B-arrestin Agonist Counterscreen | shares compounds with D2 ag-1 | DiscoveRx PathHunter D2 beta-arrestin, luminescence, 90 min; response scale: percent relative to full dopamine signal | Potency, µM (series often up to 76.9 µM), for inactives: at the highest dose activation, usual class: activators | 2,300 tested, 5.9% active; also: potency is read from the fitted curve at half-maximal effect; % of control where 0% means no effect; nearly all actives have a fitted effect of over 70% in size
* = called active by the depositor; u = inconclusive; x = no result shown. Unless noted, calls follow the shape of the dose curve; as a rule, active = well fitted activation curve with a large enough effect; inconclusive = small, poorly fitted or top-dose-only effect; inactive = flat fitted curve, though single readings scatter.

SMILES | D2 ag-1 | D2 PAM-1 | D2 antag | D2 PAM-2 | D2 ag-2 | D3 ag | D2 ag-3
O=C(NCCN1CCN(c2ccccc2Cl)CC1)Nc1ccccc1 | 67.2* | -9.1 | 52.5* | -24.1 | 6.4 | 17.3% | 10.4%
CCCCNCCOc1ccccc1-c1ccccc1 | 27.8 | -30.7 | 69.5* | -18.7 | -7.3 | -24.6% | 7.6%
COc1ccc(C(CNC(=O)COc2ccc(Cl)c(C)c2)N2CCOCC2)cc1 (centres undefined) | 0.9 | x | x | -17.8 | x | x | x
Cc1ccc(-n2nc(CO)c(C(=O)NCCCc3ccccc3)n2)cc1C | 0.5 | x | x | -3.4 | x | x | x
CC(NC(=O)c1ccc2c(c1)OCO2)C(c1cccs1)N1CCN(c2ccccc2)CC1 (centres undefined) | 42.8* | -1.3 | -7.5 | -24.2 | -1.8 | 0.0% | 2.8%
CNc1nc(N)c([N+](=O)[O-])c(Nc2cccc(F)c2)n1 | 14.3 | -8.1 | 2.9 | 8.6 | -0.8 | -4.4% | -4.2%
O=C1CCCN1C(=O)CSc1ccc2ccccc2n1 | 0.1 | 26.0 | -1.5 | 5.2 | -0.6 | x | x
CNc1nc(NC)nc(NNC(=O)c2ccccc2)n1 | x | -10.1 | x | x | -0.4 | x | x
O=C(NCc1ccc(F)cc1)c1cc(C2CCCCN2C(=O)OCCF)on1 (centres undefined) | x | -10.0 | x | x | -6.4 | x | x
COc1ccccc1C1CCN(Cc2cccc(C(=O)N3CCC(O)CC3)c2)CC1 | 74.7* | -4.8 | 75.5* | -23.7 | -0.4 | -3.7% | 6.0%
Nc1nc2ccccc2n1/N=C/c1ccc([N+](=O)[O-])s1 | 0.9 | 9.8 | 14.4 | 21.6 | -0.3 | u | -2.4%
Cc1cc(C(=O)NNC(=O)CCN2CCN(c3ccccc3)CC2)c2ccccc2n1 | 71.8* | -1.8 | 66.9* | -23.9 | 3.9 | 15.9% | u
CCOC(=O)Cc1csc(NC(=O)c2csc(C)c2)n1 | 61.4* | -7.8 | -16.2 | -18.2 | -2.0 | 2.0% | 4.8%
COc1ccc(OC)c(NS(=O)(=O)c2ccc(Br)s2)c1 | -1.4 | x | -2.7 | -8.9 | x | x | x
c1ccc(N2CCN(Cc3ccsc3)CC2)nc1 | 76.5* | 101.3* | 84.1* | -15.7 | 65.6* | u | 0.708µM*
CC1CC(C)CN(CCCNC(=O)CN2C(=O)CSc3ccc(S(=O)(=O)N4CCOCC4)cc32)C1 (centres undefined) | 29.2 | -24.3 | 40.2* | -18.1 | 1.8 | -3.9% | 7.6%
c1ccc(CNCC2COc3ccccc3O2)cc1 (centres undefined) | 64.4* | -26.6 | 61.9* | -25.3 | 0.9 | 16.9% | 10.7%
O=C(CSC1=N/C(=C/c2ccc(Cl)c(Cl)c2)C(=O)N1c1ccccc1F)NC1CC1 | 0.7 | 15.3 | 52.1* | 8.3 | -4.9 | 20.4% | 5.2%
CC(=O)Nc1ccc(NC(=O)CN2CCN(c3ccccn3)CC2)cc1 | 81.7* | 10.9 | 84.2* | -19.5 | u | u | u
O=C(Nc1cc(S(=O)(=O)N2CCCCCC2)ccc1OCC(F)(F)F)c1cnccn1 | -0.2 | -9.1 | 7.8 | 5.0 | -2.6 | x | x
COc1ccc(SC[C@H](Cc2ccccc2)N2CC[C@@H](C(C)(C)C)CCC2=O)cc1 | 0.5 | 2.4 | 5.6 | 1.1 | 1.6 | -12.1% | -2.5%
CCN(CC)S(=O)(=O)c1cccc(NC(=O)COC(=O)c2ccc(Br)o2)c1 | -0.3 | -12.6 | 2.9 | 21.2 | 0.7 | x | x
CCN(CC)c1ccc(NC(=O)c2c(C)nn(-c3ccc(F)cc3)c2-n2cccc2)c(C)c1 | -0.9 | x | x | -3.2 | x | x | x
